Test results as given in PubChem BioAssay (EPA / NIEHS).
Inconclusive results are not listed. Where a structure was tested more than once in an assay, its records may differ in their call. Activity calls are given as the source filed them. The calls were made as follows, unless noted: active = hit-call score of the fitted dose curve at least 0.9, where 1 is the maximum; inactive = score below 0.9.

Tests used:
[1] = CCTE_Shafer_MEA_dev_active_electrodes_number: CCTE's Neural Network Formation Assay for Number of Active Electrodes, Shafer Lab (AID 2284040; active = hit-call score of the fitted dose curve at least 0.9, where 1 is the maximum;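 as to AC50: potency for loss of active electrodes versus DMSO so lower counts are hits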)
In short: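 Developing rat cortical networks on MEAs, exposed DIV 0–12. Value is the AUC of active-electrode counts (≥5 spikes/min) from days 5, 7, 9, 12, relative to DMSO.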

[2] = CCTE_Shafer_MEA_dev_burst_rate: CCTE's Neural Network Formation Assay for Burst Rate, Shafer Lab (AID 2284042);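 as to AC50: potency for loss of burst rate below DMSO control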
In short: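 Exposure ran continuously over 12 days of network development in rat cortical cultures, with compound refreshed during full media changes on DIV 5 and 9. Single-electrode bursts per recording time, well-mean over active electrodes, trapezoidal AUC across days 5–12, fitted downward relative to DMSO.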

[3] = CCTE_Shafer_MEA_dev_bursting_electrodes_number: CCTE's Neural Network Formation Assay for Number of Bursting Electrodes, Shafer Lab (AID 2284043; active = hit-call score of the fitted dose curve at least 0.9, where 1 is the maximum;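 as to AC50: potency is for loss of bursting electrodes relative to DMSO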)
In short: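 Counted: electrodes with burst rate ≥1 per 2 min in each well. Cells: primary rat cortex, 1.5 x 10^5/well, on 16-electrode MEA wells. Exposure: DIV 0–12, compound renewed DIV 5 and 9. Recording days 5, 7, 9, 12; AUC vs DMSO baseline.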

[4] = CCTE_Shafer_MEA_dev_per_burst_interspike_interval: CCTE's Neural Network Formation Assay for Burst Interspike Interval, Shafer Lab (AID 2284044);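 also: mean spike spacing inside bursts as AUC over recordings on days 5 7 9 12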;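 as to AC50: potency for a decrease of within-burst interspike interval below DMSO level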
In short: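 Neurons from rat cortex plated onto PEI-coated MEA wells with laminin […] at 1.5 x 10^5 cells/well, then treated from day 0. Media and compound fully replaced on DIV 5 and 9. Extracellular spontaneous firing recorded four times; interspike interval per burst summarised as AUC.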

[5] = CCTE_Shafer_MEA_dev_burst_duration_mean: CCTE's Neural Network Formation Assay for Mean Burst Duration, Shafer Lab (AID 2284045);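 as to AC50: curve fitted for loss meaning shorter burst duration than DMSO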
In short: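 Network-formation assay in primary rat cortical neurons; treatment spans twelve days of development. Mean burst duration per well is integrated by trapezoidal AUC and fitted in the loss-of-signal direction against DMSO baseline.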

[6] = CCTE_Shafer_MEA_dev_interburst_interval_mean: CCTE's Neural Network Formation Assay for Mean Interburst Interval, Shafer Lab (AID 2284046);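 also: well-mean interburst interval of bursting electrodes as AUC over four recording days; curve fitted for decrease in interburst interval relative to DMSO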
In short: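 Primary rat cortical neurons on PEI-coated 48-well MEA plates (laminin added with cells at plating) (16 electrodes/well), exposed from plating day 0 with renewal at DIV 5 and 9. Mean inter-burst interval averaged over bursting electrodes, AUC across days 5, 7, 9, 12; DMSO baseline.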

[7] = CCTE_Shafer_MEA_dev_inter_network_spike_interval_mean: CCTE's Neural Network Formation Assay for Mean Inter-network Spike Interval, Shafer Lab (AID 2284047);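 as to AC50: potency for a decrease in mean inter-network spike interval below DMSO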
In short: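 Mean time between consecutive network-spike peaks, recorded extracellularly (adaptive spike detection) on DIV 5, 7, 9 and 12, summarized as trapezoidal AUC. Rat cortical cultures on MEAs dosed continuously days 0–12, re-dosed at feeds; loss-of-signal fit relative to DMSO.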

[8] = CCTE_Shafer_MEA_dev_network_spike_peak: CCTE's Neural Network Formation Assay for Mean Number of Electrodes in Network Spike, Shafer Lab (AID 2284049);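 as to AC50: fitted for loss of signal meaning fewer electrodes in network spikes than DMSO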
In short: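 Continuous 12-day exposure of rat cortical cultures, starting at plating, on MEA plates. Endpoint: electrodes participating in network-spike peaks, AUC across DIV 5–12, DMSO as negative control.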

[9] = target: Estrogen receptor (Homo sapiens) (UniProt P03372); assay: CCTE_Deisenroth_AIME_384WELL_LUC_Shift: CCTE's 384-well Estrogen Receptor Transactivation Assay with AIME metabolic competence data shift (ERTA luciferase; difference in metabolism positive and negative), Deisenroth Lab (AID 2284041);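 also: shift is response with S9 minus without S9 so positive means metabolism raised ER signal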
Estrogen receptor (Homo sapiens), sequence (P03372 whole entry, looked up): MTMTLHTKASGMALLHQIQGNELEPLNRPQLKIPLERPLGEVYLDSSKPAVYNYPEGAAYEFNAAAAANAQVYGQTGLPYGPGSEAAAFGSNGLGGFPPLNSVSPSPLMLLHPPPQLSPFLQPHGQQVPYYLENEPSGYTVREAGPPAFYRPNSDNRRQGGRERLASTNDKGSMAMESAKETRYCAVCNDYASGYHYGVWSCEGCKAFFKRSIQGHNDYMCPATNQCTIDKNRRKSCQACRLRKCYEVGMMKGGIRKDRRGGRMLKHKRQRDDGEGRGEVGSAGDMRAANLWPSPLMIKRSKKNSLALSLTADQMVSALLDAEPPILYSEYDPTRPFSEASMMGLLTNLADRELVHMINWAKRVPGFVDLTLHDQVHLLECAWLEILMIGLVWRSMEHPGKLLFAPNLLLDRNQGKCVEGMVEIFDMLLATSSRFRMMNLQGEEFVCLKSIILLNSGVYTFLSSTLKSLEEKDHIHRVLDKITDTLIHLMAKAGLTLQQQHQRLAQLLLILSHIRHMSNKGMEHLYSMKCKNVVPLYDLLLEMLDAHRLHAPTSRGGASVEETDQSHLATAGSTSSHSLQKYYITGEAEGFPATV
Protocol: CCTE_Deisenroth_AIME_384WELL (AIME metabolism assay) is a cell-based, single-readout assay that uses VM7Luc4E2, a human mammary gland/breast cell line, with measurements taken at 24 hour after chemical dosing in a 384-well plate.CCTE_Deisenroth_AIME_384WELL_LUC_Shift is one of two analysis components calculated from the CCTE_Deisenroth_AIME_384WELL assay. […] AIME is optimized to impart phase I hepatic metabolism using phenobarbital/beta-naphthoflavone induced hepatic S9 from male Sprague Dawley rats. Parent chemicals are incubated for 2 hours in the AIME assay prior to transfer to the VM7Luc ERTA assay plate. […] The metabolic curve shift response is defined as the pairwise difference between the positive (AEID 2488) and negative (AEID 2490) normalized response values at each concentration for a given chemical across replicate experiments. The pairwise differences form the basis for a concentration-response curve. Standard curve fit analysis identfiied chemicals where the calculated shift was greater than the shift-derived baseline cutoff. A positive hit designation in this endpoint indicates a significant shift trend in the positive direction for bioactivation.
The AIME procedure consists of a preparative "pre-stamping" step using a barium chloride/poly-L-lysine (PLL) solution followed by "stamping" the lid in alginate-hepatic S9 (metabolism positive) or alginate-water (metabolism negative) to form microspheres. Once stamping is completed, the AIME lids are placed in duplicate microplates (metabolism positive or negative) containing chemical solutions and incubated for two hours to facilitate metabolic reactions. The conditioned medium, containing parent chemical or metabolites, is then transferred to the cell-based VM7Luc Estrogen Receptor Transactivation Assay (ERTA) for 24 hours. A typical experimental design tests a 10-point concentration series (0.002 - 200 uM) for 8 compounds (96-well format)1 or 32 compounds (384-well format)2 in single technical replicate. AIME assay controls include trans-stilbene (bioactivated control) and ethylparaben (bioinactivated control). ERTA assay plate controls include 17-beta estradiol (positive control) and DMSO (solvent control). Experiments typically comprise a minimum of four experimental replicates (n=4).

[10] = system: DIO2 (gene 1734); assay: CCTE_GLTED_hDIO2: CCTE's human Deiodinase 2 (DIO2) Inhibition Assay, Great Lakes Toxicology and Ecology Division (GLTED) Lab (AID 2284050; active = hit-call score of the fitted dose curve at least 0.9, where 1 is the maximum)
In short: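 Readout: absorbance from Sandell-Kolthoff detection of free iodide released by human DIO2 during a 3 h incubation with chemical. Cell-free format, n=3; activity fitted relative to DMSO negative control.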

Measured: AC50

O=C(F)C(F)(F)C(F)(F)C(F)(F)C(=O)F
not listed: [9] | [10]
inactive: all other assays above

FCOC(C(F)(F)F)C(F)(F)F
not listed: [9] | [10]
inactive: all other assays above

CCCCc1ccc2ccccc2c1S(=O)(=O)O
inactive: [9]

O=C(O)C(F)(F)OC(F)(F)C(F)(F)OC(F)(F)C(F)(F)OC(F)(F)C(F)(F)C(F)(F)C(F)(F)F
active: [10] 60500 nM
not listed: [3] | [9]
inactive: all other assays above

O=C(CC(=O)C(F)(F)C(F)(F)C(F)(F)F)c1cccs1
active: [1] 8830 nM | [3] 8130 nM | [6] 5430 nM | [8] 7420 nM
inactive: [2] | [4] | [5] | [7]

O=P(O)(O)CCC(F)(F)C(F)(F)C(F)(F)C(F)(F)C(F)(F)C(F)(F)F
inactive: [2] | [4] | [5] | [6] | [7] | [8]

COc1cc([N+](=O)[O-])ccc1N
inactive: [9]

O=C(O)CCC(F)(F)C(F)(F)C(F)(F)C(F)(F)C(F)(F)F
not listed: [1] | [9] | [10]
inactive: all other assays above

CN(Cc1cnc2nc(N)nc(N)c2n1)c1ccc(C(=O)N[C@@H](CCC(=O)O)C(=O)O)cc1
active: [1] 30.3 nM | [2] 36.5 nM | [3] 20.9 nM | [4] 2980 nM | [5] 72.8 nM | [6] 136 nM | [7] 30.8 nM | [8] 27.9 nM

O=C(CCCN1CCC(O)(c2ccc(Cl)cc2)CC1)c1ccc(F)cc1
inactive: [7]
active: [1] 2330 nM | [2] 531 nM | [3] 1650 nM | [4] 1780 nM | [5] 1290 nM | [6] 3120 nM | [8] 2020 nM

O=C(OC(=O)C(F)(F)C(F)(F)F)C(F)(F)C(F)(F)F
not listed: [9] | [10]
inactive: all other assays above

COC(=O)C(F)(F)C(F)(F)C(F)(F)C(F)(F)C(F)(F)F
inactive: [2] | [4] | [5] | [6] | [7] | [8]

O=C1NS(=O)(=O)c2ccccc21
not listed: [9] | [10]
inactive: all other assays above

Cc1cc(Cc2cc(C)cc(C(C)(C)C)c2O)c(O)c(C(C)(C)C)c1
inactive: [9]
active: [10] 97600 nM

Nc1ccn([C@@H]2O[C@H](CO)[C@@H](O)C2O)c(=O)n1 (some centres not stated)
active: [1] 472 nM | [2] 314 nM | [3] 333 nM | [4] 850 nM | [5] 856 nM | [6] 695 nM | [8] 329 nM
inactive: [7]

CN(CCO)S(=O)(=O)C(F)(F)C(F)(F)C(F)(F)C(F)(F)C(F)(F)C(F)(F)C(F)(F)C(F)(F)F
not listed: [1] | [9] | [10]
inactive: all other assays above

CC(=O)Nc1ccc(O)cc1
inactive: [1] | [2] | [3] | [4] | [5] | [6] | [7] | [8]
active: [3] 82.4 nM | [5] 22500 nM
